Inconclusive results are not listed. Where a call stands in place of a potency, no number is given. The source made the active and inactive calls. The call rests on the fitted dose curve; in most records, active means well fitted inhibition curve with a large enough effect; inconclusive means small, poorly fitted or top-dose-only effect; inactive means flat fitted curve, though single readings scatter.
Assays:
Experiment in all cases: qHTS profiling for inhibitors of Plasmodium falciparum proliferation (AID 504749); further: nearly all actives have a fitted effect of over 60% in size
Conditions in all cases: P. falciparum in erythrocytes, SYBR Green DNA, 72 h; series mostly up to 28.7 µM
[1] = test system: CP192
Procedure, shortened: (§1)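 Readout was DNA-dye fluorescence from lysed cultures, ex 485/em 535 nm. Parasitized red cells had grown 72 h with compound; data scaled between 0.29 uM artemisinin and DMSO wells and corrected using vehicle-only plates.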

[2] = test system: CP203
Procedure, shortened: as §1

[3] = test system: CP238
Procedure, shortened: as §1

[4] = test system: CP262
Procedure, shortened: as §1

[5] = test system: CP265
Procedure, shortened: as §1

[6] = test system: CP211
Procedure, shortened: as §1

[7] = test system: CP201
Procedure, shortened: as §1

[8] = test system: CP217
Procedure, shortened: as §1

[9] = test system: CP237
Procedure, shortened: as §1

[10] = test system: CP260
Procedure, shortened: as §1

[11] = test system: CP194
Procedure, shortened: as §1

[12] = test system: CP215
Procedure, shortened: as §1

[13] = test system: CP247
Procedure, shortened: as §1

[14] = test system: CP250
Procedure, shortened: as §1

[15] = test system: CP256
Procedure, shortened: as §1

[16] = test system: CP266
Procedure, shortened: as §1

[17] = test system: CP268
Procedure, shortened: as §1

[18] = test system: CP269
Procedure, shortened: as §1

[19] = test system: CP252
Procedure, shortened: as §1
Potency means the concentration at half of the fitted maximal effect.

SMILES: CNCCCCOc1ccccc1Cc1ccccc1
- Potency [1]: inactive
- Potency [2]: 4.26 µM (active)
- Potency [3]: 8.91 µM (active)
- Potency [4]: inactive
- Potency [5]: 8.91 µM (active)

SMILES: Clc1cccc(C(c2ccc3nc[nH]c3c2)n2ccnc2)c1 (stereo unspecified)
- Potency [6]: 12 µM (active)
- Potency [3]: inactive
- Potency [4]: inactive

SMILES: CN(CCCN1c2ccccc2CCc2ccccc21)CC(=O)c1ccc(Cl)cc1
- Potency [1]: inactive
- Potency [7]: inactive
- Potency [8]: 11.2 µM (active)
- Potency [9]: 12.6 µM (active)
- Potency [10]: 10 µM (active)
- Potency [4]: inactive
- Potency [5]: 11.2 µM (active)

SMILES: Cc1cc(CC(=O)O)c(C)n1-c1ccc(Cl)cc1
- Potency [1]: inactive
- Potency [11]: inactive
- Potency [7]: inactive
- Potency [2]: inactive
- Potency [6]: inactive
- Potency [12]: inactive
- Potency [3]: inactive
- Potency [13]: inactive
- Potency [14]: inactive
- Potency [15]: inactive
- Potency [10]: inactive
- Potency [4]: inactive
- Potency [5]: inactive
- Potency [16]: inactive
- Potency [17]: inactive
- Potency [18]: inactive

SMILES: CN(C)C(=O)Nc1ccc(Cl)c(Cl)c1
- Potency [1]: inactive
- Potency [13]: 4.47 µM (active)
- Potency [14]: inactive
- Potency [4]: inactive
- Potency [5]: inactive
- Potency [17]: inactive

SMILES: CC(C)[N+](C)(C)CC(O)COc1cccc2ccccc12 (stereo unspecified)
- Potency [7]: inactive
- Potency [2]: inactive
- Potency [8]: inactive
- Potency [3]: inactive
- Potency [13]: inactive
- Potency [19]: inactive
- Potency [4]: inactive
- Potency [5]: inactive
- Potency [17]: inactive
